For 18 molecules, growth inhibition results are on record in PubChem BioAssay AID2726 (Broad Institute, 2010).

This is one part of the list. Calls of active or inactive are those of the source.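 How the source made its calls: active means every replicate shows growth inhibition above 50%; inconclusive means at least half, but not all, replicates pass that cutoff; inactive means fewer than half of replicates pass it.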

This assay in a line: Vibrio harveyi growth inhibition, confirmation, counter-screen for AI-2 quorum sensing project, JMH597 strain, OD600 absorbance (AID 2726). As to conditions: 9 h, at 7.5 µM, stronger effect = higher value, lacks LuxN and CqsS sensors. (In general: Counterscreens check selectivity or assay interference.)
As to `N/C(=N\OC(=O)CCc1ccccc1)c1cccnc1`, the growth inhibition is 3.39% (inactive). As for `CC(CNc1ccc([N+](=O)[O-])cc1)NC(=O)c1ccccc1Br` (stereo not drawn), the figure is 16.7% (inactive); as for `CCOC(=O)c1nn(-c2cccc(C)c2)cc1C(=O)c1ccccc1`, -8.39% (inactive). Turning to `O=C(COC(=O)C1CCCCC1)Nc1ccc([N+](=O)[O-])cc1`, the growth inhibition was -6.27% (inactive). As for `COc1cccc(NC(=O)NCc2ccc(F)cc2)c1`, the figure is -8.06% (inactive); as for `O=C(CCC(=O)c1cccs1)Nc1nc2ccccc2s1`, -16.4% (inactive); as for `COc1ccc(/C(N)=N/OC(=O)Cc2ccccc2)cc1`, 15.4% (inactive). For the molecule `O=C(c1cc(-c2cccc(O)c2)on1)N1CCc2ccccc2C1`, the growth inhibition is 14.2% (inactive). The figure for `Cc1ccccc1NC(=O)CCOc1ccccc1` is -12.9% (inactive); for `Cc1nn(CC(=O)Nc2ccc(F)cc2)c(=O)c2ccccc12` it is 2.73% (inactive). The figure for `COC(=O)c1ccc(SCc2ccccc2)nc1` is 13.9% (inactive); for `O=C(/C=C/c1ccc2c(c1)OCCO2)c1ccc(O)cc1` it is 2.39% (inactive). For `Cc1ccc(Oc2cnn(-c3ccccc3)c(=O)c2Br)cc1`, the growth inhibition is -6.12% (inactive).

Regarding `Cc1cc(C(=O)OCC(=O)Nc2ccc(F)c(F)c2)c(C)o1`, the growth inhibition is 2.76% (inactive). With `Cc1ccc(NC(=O)C2CC2c2ccccc2)cc1` (stereo not drawn), the growth inhibition is -14.1% (inactive).

`COC(=O)C1CCN(C(=O)c2ccc3oc(Cc4ccc(Cl)cc4)nc3c2)CC1`: the growth inhibition is 26.4% (inactive). The figure for `Cc1ccc(Cc2nc(-c3cccc(C)c3)no2)cc1` is 30.5% (inactive). As for `O=C(COc1ncnc2ccccc12)NC(=O)NCc1ccccc1`, the figure is 17.5% (inactive).
